TRb SRC2 PPI: qHTS for Inhibitors of the Interaction of Thyroid Hormone Receptor and Steroid Receptor Coregulator 2; Thyroid hormone receptor beta (Homo sapiens), P10828; Potency, µM (series often up to 106 µM), inactives show at the highest dose activity change, negative = inhibition, actives largely listed as inhibitors; 280,000 compounds, 0.065% hits; TRbeta-SRC2 peptide binding, fluorescence polarization; receptor liganded with 1 µM T3;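 also: plate controls were bound peptide for no effect and peptide without receptor for full effect; nearly all actives have a fitted effect of over 50% in size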
Target sequence (P10828 whole entry, looked up): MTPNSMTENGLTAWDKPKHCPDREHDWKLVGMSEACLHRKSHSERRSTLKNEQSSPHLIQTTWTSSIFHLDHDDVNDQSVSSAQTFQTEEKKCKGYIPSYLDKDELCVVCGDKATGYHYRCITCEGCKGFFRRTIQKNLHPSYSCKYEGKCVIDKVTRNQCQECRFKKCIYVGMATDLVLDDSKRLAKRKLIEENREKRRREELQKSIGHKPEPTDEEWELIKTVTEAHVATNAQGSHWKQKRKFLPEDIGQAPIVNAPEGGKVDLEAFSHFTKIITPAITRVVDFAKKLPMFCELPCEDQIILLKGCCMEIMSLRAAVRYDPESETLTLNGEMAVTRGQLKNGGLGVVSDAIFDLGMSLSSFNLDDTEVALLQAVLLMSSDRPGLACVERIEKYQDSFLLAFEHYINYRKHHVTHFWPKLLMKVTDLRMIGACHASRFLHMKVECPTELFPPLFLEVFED
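TRb LBD 0.6 uM + Texas Red SRC2 peptide 20 nM, 1 uM T3, Tris buffer w/ 5% DMSO; compound pinned, 5 h RT; FP read ex 555/em 632; normalized to unbound and bound controls.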
Tau ThT inhib: qHTS for Inhibitors of Tau Fibril Formation, Thioflavin T Binding; AID 1460, 2008; 270,000 compounds, 2.1% hits; Microtubule-associated protein tau (Homo sapiens), P10636; recombinant tau K18 P301L, heparin-induced fibrillization, ThT fluorescence; Potency, µM (series often up to 57.4 µM), for inactives: top-dose activity, negative = inhibition, actives largely listed as inhibitors; also: nearly all actives have a fitted effect of over 55% in size
Target sequence (P10636 561-689 P618L limits assumed): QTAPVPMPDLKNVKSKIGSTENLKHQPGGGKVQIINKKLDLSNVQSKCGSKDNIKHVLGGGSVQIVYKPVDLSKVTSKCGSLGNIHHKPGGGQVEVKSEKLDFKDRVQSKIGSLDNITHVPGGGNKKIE
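In this qHTS, human K18 P301L tau is incubated with compound and heparin for 6 hr at 37 C, and Thioflavin T fluorescence then reports fibril load.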
Tau FP inhib: qHTS for Inhibitors of Tau Fibril Formation, Fluorescence Polarization. Microtubule-associated protein tau (Homo sapiens), P10636. K18 P301L tau heparin fibrillization, Alexa594 FP, 6 h. Potency, µM (titrated, usually from 57.7 µM), for inactives: at the top dose activity, negative = inhibition, most hits filed as inhibitors. 280,000 compounds, 0.39% hits. AID 1468, 2008; also: nearly all actives have a fitted effect of over 55% in size
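Heparin (20 uM) drove fibril formation of recombinant tau K18 P301L, 15 uM unlabeled with 0.24 uM Alexa 594 label, for 6 hr at 37 C in 100 mM sodium acetate pH 7. Fluorescence polarization (555/632 nm) read 1 hr after 30 uM ThT.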
Tau fluor cs: Counterscreen qHTS for Inhibitors of Tau Fibril Formation, Fluorescence Polarization; tau K18 P301L Alexa594 fluorescence, heparin fibrillization; Potency, µM (highest dose often 57.7 µM), for inactives: top-dose activity change, negative = decrease; 280,000 compounds, 0.93% hits; AID 1463, 2008; also: nearly all actives have a fitted effect of over 55% in size
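Human tau K18 P301L (15 uM unlabeled, 0.24 uM Alexa 594-labeled) in 100 mM sodium acetate pH 7 with 20 uM heparin, 6 hr at 37 C. ThT 30 uM added, 1 hr ambient; Alexa 594 FP and total fluorescence read at 555/632 nm.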
TR SRC2 fluor cs: Total Fluorescence Counterscreen for Inhibitors of the Interaction of Thyroid Hormone Receptor and Steroid Receptor Coregulator 2; AID 1479, 2009; TRb/SRC2 Texas Red total fluorescence interference; Potency, µM (titrated, usually from 106 µM), inactives show at the highest dose fluorescence change, negative = quenching; 280,000 compounds, 0.29% hits; active = well fitted curve in either direction with a large enough effect; inconclusive = small, poorly fitted or top-dose-only effect
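Human TRb ligand-binding domain at 0.6 uM with 20 nM Texas Red SRC2 peptide in Tris buffer containing 1 uM T3 and 5% DMSO, incubated with compound 5 h at ambient temperature. Total fluorescence (555/632 nm) calculated as parallel + 2 × perpendicular.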
The depositor's hits bear a star; ? = inconclusive; · = not tested or not shown; ! = repeats disagree; [ ] = another dose, or the depositor's remark. Hits are enriched below; roughly 3% of the tested compounds scored in any of these assays. Unless noted, calls follow the shape of the dose curve; as a rule, active = well fitted curve in the direction sought with a large enough effect; inconclusive = small, poorly fitted or top-dose-only effect, or another doubt; inactive = no such curve, though single readings can be large; an effect the other way counts as inactive or inconclusive. Unless noted, % is scaled to controls: 0 for no effect and ±100 for the full control effect; potency is read from the fitted curve at half-maximal effect.

SMILES | TRb SRC2 PPI | Tau ThT inhib | Tau FP inhib | Tau fluor cs | TR SRC2 fluor cs
Cc1nc2nc(NC(=O)C(C)(C)C)[nH]n2c(=O)c1Cc1ccccc1 | 4.1% | 1.7% | 1.9% | 10.4% | 0.8%
O=C(Cn1c(=O)n(Cc2ccco2)c(=O)c2ccccc21)Nc1ccc(Cl)cc1Cl | -0.4% | 1.4% | -18.6% | 5.7% | -5.4%
CC(C)C[C@@H](CC(=O)N[C@H](CC(=O)N[C@@H]1CCNC[C@H]1C(=O)N[C@H](CC(=O)N[C@@H](CCC(=O)O)CC(=O)O)Cc1c[nH]c2ccccc12)C(C)C)NC(=O)[C@@H]1CNCC[C@H]1N | 5.1% | -12.6% | 1.6% | -11.7% | 0.7%
Fc1ccc(Nc2nc(SCc3ccccc3F)nc3ccccc23)cc1 | 10.4% | ? | 7.94µM* | ? | -0.5%
CN1CCc2nc(SCC(=O)Nc3ccc(OC(F)(F)F)cc3)c(C#N)c(-c3cccs3)c2C1 | -1.8% | 11.6% | -1.2% | -3.0% | -9.5%
COc1cc(C(c2c(C)[nH][nH]c2=O)c2c(C)[nH][nH]c2=O)ccc1OC(=O)c1ccccc1F | -4.1% | ? | 3.0% | -28.0% | -1.2%
CCc1ccc(NSc2ccccc2[N+](=O)[O-])cc1 | 5.2% | ? | 2.5% | 14.1µM*[quencher] | 0.7%
COc1cccc(NC(=O)Nc2cc(-c3cn4cccnc4n3)ccc2OC)c1 | 10.4% | ? | -4.0% | 20µM*[quencher] | -10.9%
CCCCOCCOCCOC(C)=O | 2.4%[201 µM] | · | · | · | -5.2%[201 µM]
CCOc1ccc(-c2nc3c(c(CC)nn3-c3ccccc3)c3cc(OC)c(OC)cc23)cc1 | -2.9% | -1.3% | 0.4% | -3.4% | 4.7%
CCOC(=O)Nc1ccc(NCc2ccc(F)cc2)nc1N | -29.4% | 17.8µM* | ? | ? | 9.9%
Cc1ccc(O)c(NC2=C(Cl)C(=O)N(Cc3ccccc3)C2=O)c1 | -4.5% | 12.6µM* | ? | ? | -2.6%
O=C1C(=O)N(C2CCN(S(=O)(=O)c3ccccc3)CC2)CCN1Cc1ccccc1 | 6.2% | 4.9% | -3.9% | -2.1% | -0.3%
Oc1c(C=C2N=c3ccccc3=N2)sc(=S)n1-c1ccc2ccccc2c1 | -1.1% | ? | -8.0% | ? | -5.1%
Cc1ccc(C2Nc3ccc4ccccc4c3C3=C2C(=O)CC(C)(C)C3)o1 (stereo not given) | 2.3% | ? | 8.6% | ? | -2.3%
COc1cccc(NS(=O)(=O)c2ccc3[nH]cc(C(=O)NCCc4ccccc4)c(=O)c3c2)c1 | -5.6% | -7.2% | ? | ? | -0.8%
COc1ccc(Cl)cc1NC(=O)c1c(NCc2cccs2)sc2c1CCCC2 | -7.9% | ? | -3.8% | ? | -0.5%
CCC1S/C(=N/C(=O)NC2CCCCC2)NC1=O (stereo not given) | 1.7% | -6.6% | -12.0% | -8.1% | 0.7%
COc1ccccc1Cc1nc2ccccc2nc1SCC(=O)N1CCC(C)CC1 | 4.4% | -10.0% | 2.4% | -0.4% | -0.1%
CCOc1ccccc1-c1nnc2n1N=C(c1cc(OC)cc(OC)c1)CS2 | 3.1% | · | · | · | -1.6%
Nc1c(C(=O)Nc2ccc(Br)cc2)sc2nc(-c3ccncc3)ccc12 | -4.2% | ? | 2.8% | ? | 0.8%
COc1ccc(N2CCN(C(=O)CSc3c4c(nc5ccc(Cl)cc35)CCCC4)CC2)cc1 | -1.5% | 14.1µM* | -5.0% | ? | -1.4%
Cc1cccc(C(=O)NCC(=O)OCc2cc(=O)n3nc(CC(C)C)sc3n2)c1 | -4.9% | -2.5% | 2.8% | 5.9% | -2.8%
CN(C)c1ccc(NC(=O)C(=O)C2C(=O)Nc3ccccc32)cc1 (stereo not given) | -4.4% | 14.1µM* | 6.4% | -21.3% | -2.0%
CN1/C(=C/C2CC(=O)NC2=O)C(C)(C)c2ccccc21 (stereo not given) | 6.8% | 28.2µM* | ? | -19.0% | -3.0%
SMILES | TRb SRC2 PPI | Tau ThT inhib | Tau FP inhib | Tau fluor cs | TR SRC2 fluor cs
N=C1/C(=C/c2cccn2-c2ccc([N+](=O)[O-])cc2)C(=O)N=C2SC=CN12 | 8.4% | -4.5% | 5.8% | -1.3% | 8.3%
N#C/C(=C\c1coc2ccc(O)cc2c1=O)C(=O)Nc1nc2ccccc2s1 | ? | 17.8µM* | ? | 28.2µM*[quencher] | ?
Nc1nn(-c2ccccc2)c(N)c1N=Nc1ccccc1 | -3.5% | 5.01µM* | 3.9% | -27.6% | -1.2%
CCN(CC)c1ccc(C=N/C(C#N)=C(\N)C#N)cc1 | 26.1% | 2µM* | ? | 14.3% | 20.1%
CCCOc1ccc(C(=O)Nc2cccc(-c3nc4ccccc4[nH]3)c2)cc1 | 10.1% | ? | 25.1µM* | 10µM*[quencher] | 0.8%
Cc1nn(C)c2c1c(-c1ccccc1)cc(=O)n2Cc1ccccc1Cl | 3.2% | -11.0% | 0.8% | -1.2% | -0.3%
Cc1ccc(C2C(/C=C3/SC(=S)NC3=O)=C(c3cccs3)Oc3ccccc32)cc1 (stereo not given) | 19.2% | 12.6µM* | -6.3% | ? | -19.3%
CN1C(=O)CS/C1=N\NC(=O)COc1cccc2cccnc12 | -1.1% | 10µM* | -7.4% | 11.9%[2.34 µM] | 2.7%
Cc1ccc(-c2[nH]c3ccccc3c2SCCNC(=O)c2ccc(S(=O)(=O)N3CCOCC3)cc2)cc1 | -0.9% | -4.3% | 1.8% | 3.55µM*[quencher] | -2.0%
O=C(Cn1cnc([N+](=O)[O-])c1)Nc1cc(Oc2ccc(Cl)cc2Cl)cc([N+](=O)[O-])c1 | -1.2% | ? | ? | 4.47µM*[quencher] | -2.8%
CCN(CC)c1ccc(C(=C2C=CC(=[N+](CC)Cc3cccc(S(=O)(=O)[O-])c3)C=C2)c2ccc(N(CC)Cc3cccc(S(=O)(=O)O)c3)cc2)cc1 | 11.2µM* | · | · | · | 11.2µM*[fluorescent]
Cc1sc(NC(=O)/C=C/c2ccco2)c(C(=O)O)c1C | -6.3% | ? | -3.8% | -6.5% | -3.7%
CCCC1=NN2C(=N)/C(=C\c3ccc(SCc4ccco4)o3)C(=O)N=C2S1 | ? | 10µM* | -11.5% | -26.7% | 50.1µM*[fluorescent]
CCc1ccc(NC(=O)CN2C(=O)C(c3ccc(C)cc3)=NC23CCCCC3)cc1 | 0.4% | -0.3% | -15.2% | -11.5% | -1.5%
Cc1ccc(N2CCN(c3ccc(NCc4nc5ccccc5n4C)cc3)CC2)cc1 | -6.6% | 2.51µM* | -14.0% | ? | -4.0%
Cc1cccc(NC(=O)c2c(NC(=O)C(F)(F)F)sc3c2CCCCC3)c1 | -4.0% | 15.8µM* | 11.0% | ? | -14.2%
CC(/C=C1\SC(=S)N(CC(=O)O)C1=O)=C\c1ccccc1 | 13.8% | 7.94µM* | -7.8% | -23.0% | -4.5%
Cc1cc(C)n2c(Nc3ccc(Cl)cc3)c(-c3ccsc3)nc2n1 | 0.6% | -7.9% | -9.6% | -17.7% | 1122µM*[quencher]
CCOC(=O)c1c(C)sc(-c2c(-c3ccccc3)[nH]c3[nH]c(=O)[nH]c(=O)c23)c1O | -11.4% | ? | 4.0% | 6.31µM*[quencher] | 4.1%
Oc1ccc(Nc2ccccc2)cc1 | 9.1%[201 µM] | · | · | · | -2.6%[201 µM]
CCOc1ccc(-c2csc(NNC3=NCCCCC3)n2)cc1 | -7.8% | 15.8µM* | ? | -23.6% | 0.5%
CCSC1=NC2(CCN(C(=O)NC3CCCCC3)CC2)N=C1c1ccc(Cl)cc1 | -2.9% | -4.3% | -1.3% | -0.5% | -0.8%
Cc1c(Cl)cccc1NS(=O)(=O)c1ccc2[nH]cc(C(=O)NC3CCCC3)c(=O)c2c1 | 1.4% | 11.0% | 14.1µM* | ? | 0.3%
